The source of these data is paper PMC7862700, “An all-to-all approach to the identification of sequence-specific readers for epigenetic DNA modifications on cytosine”.

Experiment in all cases: DAPPL (digital affinity profiling via proximity ligation, sequencing); 10 mM Tris-HCl pH 7.5, 50 mM NaCl, 1 mM DTT, 4% glycerol, room temperature, 30 min; GST-TFs on glutathione beads, 16-mer random dsDNA library, 0.1% formaldehyde crosslink after washing; high values mean tight binding
What all share (details): protein: recombinant; tags: N-terminal GST; dsDNA, one strand shown

In one assay the target is T1, ERF (Homo sapiens, UniProt P50548 1-548).
T1 sequence: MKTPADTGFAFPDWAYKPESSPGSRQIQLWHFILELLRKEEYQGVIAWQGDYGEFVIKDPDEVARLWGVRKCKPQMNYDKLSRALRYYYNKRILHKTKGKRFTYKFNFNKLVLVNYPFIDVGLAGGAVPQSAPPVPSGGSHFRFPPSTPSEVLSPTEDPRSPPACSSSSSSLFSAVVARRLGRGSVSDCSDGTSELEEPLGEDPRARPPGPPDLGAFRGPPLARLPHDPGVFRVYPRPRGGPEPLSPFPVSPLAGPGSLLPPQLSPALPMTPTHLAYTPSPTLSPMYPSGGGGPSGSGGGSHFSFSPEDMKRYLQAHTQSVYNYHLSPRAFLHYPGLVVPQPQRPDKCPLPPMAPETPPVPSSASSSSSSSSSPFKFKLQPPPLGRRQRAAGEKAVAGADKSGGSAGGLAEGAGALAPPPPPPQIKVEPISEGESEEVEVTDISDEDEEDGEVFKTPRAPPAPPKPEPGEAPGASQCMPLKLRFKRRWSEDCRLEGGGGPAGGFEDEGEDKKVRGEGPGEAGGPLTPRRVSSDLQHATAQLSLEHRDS
Summed up: (§1)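 In yeast, human transcription factors were expressed with a GST fusion, then pulled down on glutathione beads and given DNA barcodes. Pooled with a tag-only sample, they were exposed to 200 nmole of a 16-mer random double-stranded DNA library (Tris/NaCl/DTT/glycerol buffer, room temperature, 30 min), washed, crosslinked with 0.1% formaldehyde, proximity-ligated using BsaI/T4 ligase for 1 h at 37 °C, PCR-amplified and read on an Illumina NextSeq500. Each hexamer's frequency of reads for a factor, divided by the matching frequency for the tag-only sample, gives the binding signal.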

For the next assay, the target named is T2, ETV3L (Homo sapiens, UniProt Q6ZN32 1-361).
T2 sequence: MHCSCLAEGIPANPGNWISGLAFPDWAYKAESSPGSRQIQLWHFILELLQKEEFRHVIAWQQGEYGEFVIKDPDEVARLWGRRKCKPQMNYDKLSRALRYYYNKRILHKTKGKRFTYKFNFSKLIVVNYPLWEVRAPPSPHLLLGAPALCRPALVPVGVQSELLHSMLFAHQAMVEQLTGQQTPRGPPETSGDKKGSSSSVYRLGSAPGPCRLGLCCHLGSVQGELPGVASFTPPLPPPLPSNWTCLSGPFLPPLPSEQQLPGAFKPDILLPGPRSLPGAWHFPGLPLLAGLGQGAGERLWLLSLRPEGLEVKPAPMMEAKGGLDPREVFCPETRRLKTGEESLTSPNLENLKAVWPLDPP
In a few lines:
as §1

The target in another assay is T3, ETS2 (Homo sapiens, UniProt P15036 1-469).
T3 sequence: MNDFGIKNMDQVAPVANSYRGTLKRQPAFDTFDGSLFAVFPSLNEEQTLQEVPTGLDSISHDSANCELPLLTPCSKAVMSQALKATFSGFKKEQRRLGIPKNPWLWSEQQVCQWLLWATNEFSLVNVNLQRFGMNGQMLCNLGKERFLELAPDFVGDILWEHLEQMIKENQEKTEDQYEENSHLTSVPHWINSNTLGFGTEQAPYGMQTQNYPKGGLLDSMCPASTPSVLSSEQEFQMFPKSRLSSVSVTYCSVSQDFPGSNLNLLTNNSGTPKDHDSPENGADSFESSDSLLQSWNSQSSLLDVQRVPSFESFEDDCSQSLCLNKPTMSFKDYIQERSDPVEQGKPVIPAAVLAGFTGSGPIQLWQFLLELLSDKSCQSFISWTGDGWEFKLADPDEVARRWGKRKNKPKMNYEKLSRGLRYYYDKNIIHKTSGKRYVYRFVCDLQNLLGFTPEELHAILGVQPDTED
Summed up:
as §1

A further assay has as its target T4, SPDEF (Homo sapiens, UniProt O95238 1-335).
T4 sequence: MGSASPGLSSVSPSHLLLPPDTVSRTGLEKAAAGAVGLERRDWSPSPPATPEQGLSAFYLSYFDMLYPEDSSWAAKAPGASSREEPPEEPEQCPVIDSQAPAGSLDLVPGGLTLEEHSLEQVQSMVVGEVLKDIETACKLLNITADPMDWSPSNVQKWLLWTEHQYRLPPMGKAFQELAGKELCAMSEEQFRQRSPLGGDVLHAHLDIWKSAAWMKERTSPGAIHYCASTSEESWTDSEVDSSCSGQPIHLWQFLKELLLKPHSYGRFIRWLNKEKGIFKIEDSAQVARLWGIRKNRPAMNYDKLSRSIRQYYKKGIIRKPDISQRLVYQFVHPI
In a few lines:
as §1

A further assay deals with T5, ETV7 (Homo sapiens, UniProt Q9Y603 1-341).
T5 sequence: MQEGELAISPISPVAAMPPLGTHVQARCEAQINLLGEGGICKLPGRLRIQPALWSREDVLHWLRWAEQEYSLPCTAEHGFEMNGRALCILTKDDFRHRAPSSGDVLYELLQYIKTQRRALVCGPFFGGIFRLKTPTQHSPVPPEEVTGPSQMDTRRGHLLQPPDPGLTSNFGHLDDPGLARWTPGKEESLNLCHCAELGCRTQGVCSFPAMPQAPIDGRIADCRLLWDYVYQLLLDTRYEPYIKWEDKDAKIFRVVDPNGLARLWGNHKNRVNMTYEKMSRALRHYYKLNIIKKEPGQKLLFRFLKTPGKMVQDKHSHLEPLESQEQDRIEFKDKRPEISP
Summed up: as §1

Another assay addresses T6, ELF5 (Homo sapiens, UniProt Q9UKW6-2 1-255).
T6 sequence: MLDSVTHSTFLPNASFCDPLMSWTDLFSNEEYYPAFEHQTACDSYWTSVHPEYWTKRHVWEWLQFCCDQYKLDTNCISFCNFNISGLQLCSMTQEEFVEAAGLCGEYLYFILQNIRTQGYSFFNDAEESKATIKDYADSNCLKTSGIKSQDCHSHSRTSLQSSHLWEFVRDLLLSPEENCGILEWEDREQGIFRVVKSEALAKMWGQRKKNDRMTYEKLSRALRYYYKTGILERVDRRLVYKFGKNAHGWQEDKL
In a few lines:
as §1

A further assay addresses T7, ETV3 (Homo sapiens, UniProt P41162-2 1-143).
T7 sequence: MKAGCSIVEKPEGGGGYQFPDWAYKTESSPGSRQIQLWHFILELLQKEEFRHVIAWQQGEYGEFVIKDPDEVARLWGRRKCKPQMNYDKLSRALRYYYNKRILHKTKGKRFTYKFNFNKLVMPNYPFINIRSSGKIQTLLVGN
Summed up: as §1

The next assay has as its target ETV6 (Homo sapiens, UniProt P41212 1-452). Summed up: as §1

Sequence of ETV6 (P41212 whole entry): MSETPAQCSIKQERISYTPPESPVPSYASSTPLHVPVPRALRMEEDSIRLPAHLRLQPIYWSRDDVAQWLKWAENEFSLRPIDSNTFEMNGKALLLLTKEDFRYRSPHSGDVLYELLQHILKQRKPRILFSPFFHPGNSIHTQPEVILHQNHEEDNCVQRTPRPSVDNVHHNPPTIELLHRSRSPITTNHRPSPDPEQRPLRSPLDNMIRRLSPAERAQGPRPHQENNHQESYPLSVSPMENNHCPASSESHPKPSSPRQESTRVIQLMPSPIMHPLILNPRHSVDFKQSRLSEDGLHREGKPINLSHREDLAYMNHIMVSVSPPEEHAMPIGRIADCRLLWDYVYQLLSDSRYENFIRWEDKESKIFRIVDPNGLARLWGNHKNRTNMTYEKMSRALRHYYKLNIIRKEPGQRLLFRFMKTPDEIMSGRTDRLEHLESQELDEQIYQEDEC

As for TGCGAA, the binding signal was 1.07 fold enrichment (6-mer frequency, TF over GST control) with ERF; 1.1 fold enrichment (6-mer frequency, TF over GST control) with ETV3L; 1.1 fold enrichment (6-mer frequency, TF over GST control) in the assay with ETS2; 1.2 fold enrichment (6-mer frequency, TF over GST control) with SPDEF; 1.18 fold enrichment (6-mer frequency, TF over GST control) in the assay with ETV7; 1.13 fold enrichment (6-mer frequency, TF over GST control) with ELF5. In addition, the binding signal in the assay with ETV3 is 1.16 fold enrichment (6-mer frequency, TF over GST control); with ETV6, 1.09 fold enrichment (6-mer frequency, TF over GST control).

In the case of CCATAC, the binding signal with ERF was 1.27 fold enrichment (6-mer frequency, TF over GST control); in the assay with ETV3L it was 1.22 fold enrichment (6-mer frequency, TF over GST control); in the assay with ETS2 it was 1.18 fold enrichment (6-mer frequency, TF over GST control); in the assay with SPDEF it was 1.2 fold enrichment (6-mer frequency, TF over GST control); with ETV7, 1.14 fold enrichment (6-mer frequency, TF over GST control); in the assay with ELF5, 1.09 fold enrichment (6-mer frequency, TF over GST control). The binding signal is 1.08 fold enrichment (6-mer frequency, TF over GST control) with ETV3 and 1.21 fold enrichment (6-mer frequency, TF over GST control) with ETV6.

As to CGTACA, the binding signal is 1.21 fold enrichment (6-mer frequency, TF over GST control) with ERF; 1.17 fold enrichment (6-mer frequency, TF over GST control) with ETV3L; 1.18 fold enrichment (6-mer frequency, TF over GST control) with ETS2; 1.2 fold enrichment (6-mer frequency, TF over GST control) in the assay with SPDEF; 1.25 fold enrichment (6-mer frequency, TF over GST control) with ETV7; 1.17 fold enrichment (6-mer frequency, TF over GST control) with ELF5. Besides, the binding signal with ETV3 was 1.14 fold enrichment (6-mer frequency, TF over GST control); with ETV6, 1.2 fold enrichment (6-mer frequency, TF over GST control).

Consider TAGGCT, for which the binding signal was 1.37 fold enrichment (6-mer frequency, TF over GST control) with ERF; 1.16 fold enrichment (6-mer frequency, TF over GST control) with ETV3L; 1.29 fold enrichment (6-mer frequency, TF over GST control) with ETS2; 1.24 fold enrichment (6-mer frequency, TF over GST control) in the assay with SPDEF; 1.35 fold enrichment (6-mer frequency, TF over GST control) with ETV7; 1.09 fold enrichment (6-mer frequency, TF over GST control) with ELF5. Moreover, the binding signal with ETV3 is 1.14 fold enrichment (6-mer frequency, TF over GST control); with ETV6, 1.24 fold enrichment (6-mer frequency, TF over GST control).

TCTCCG: the binding signal with ERF was 1.38 fold enrichment (6-mer frequency, TF over GST control); with ETV3L, 1.43 fold enrichment (6-mer frequency, TF over GST control); in the assay with ETS2, 1.62 fold enrichment (6-mer frequency, TF over GST control); with SPDEF, 1.65 fold enrichment (6-mer frequency, TF over GST control); with ETV7 it was 1.31 fold enrichment (6-mer frequency, TF over GST control); with ELF5, 1.56 fold enrichment (6-mer frequency, TF over GST control). In addition, the binding signal with ETV3 is 1.66 fold enrichment (6-mer frequency, TF over GST control); in the assay with ETV6, 1.48 fold enrichment (6-mer frequency, TF over GST control).

Regarding TAAATA, the binding signal with ERF is 1.21 fold enrichment (6-mer frequency, TF over GST control); with ETV3L it was 1.27 fold enrichment (6-mer frequency, TF over GST control); with ETS2, 1.27 fold enrichment (6-mer frequency, TF over GST control); with SPDEF it was 1.15 fold enrichment (6-mer frequency, TF over GST control); with ETV7, 1.31 fold enrichment (6-mer frequency, TF over GST control); with ELF5, 1.16 fold enrichment (6-mer frequency, TF over GST control). Further, the binding signal is 1.28 fold enrichment (6-mer frequency, TF over GST control) with ETV3 and 1.32 fold enrichment (6-mer frequency, TF over GST control) in the assay with ETV6.

Turning to CACTTC, the binding signal with ERF is 3.07 fold enrichment (6-mer frequency, TF over GST control); in the assay with ETV3L it was 3.63 fold enrichment (6-mer frequency, TF over GST control); with ETS2, 3.66 fold enrichment (6-mer frequency, TF over GST control); with SPDEF, 3.55 fold enrichment (6-mer frequency, TF over GST control); with ETV7 it was 3.64 fold enrichment (6-mer frequency, TF over GST control); with ELF5, 4.43 fold enrichment (6-mer frequency, TF over GST control). Besides, the binding signal with ETV3 was 3.65 fold enrichment (6-mer frequency, TF over GST control); in the assay with ETV6 it was 4.24 fold enrichment (6-mer frequency, TF over GST control).

Consider TGTCTA, for which the binding signal is 1.21 fold enrichment (6-mer frequency, TF over GST control) in the assay with ERF; 1.08 fold enrichment (6-mer frequency, TF over GST control) with ETV3L; 1.18 fold enrichment (6-mer frequency, TF over GST control) with ETS2; 1.2 fold enrichment (6-mer frequency, TF over GST control) with SPDEF; 1.28 fold enrichment (6-mer frequency, TF over GST control) with ETV7; 1.24 fold enrichment (6-mer frequency, TF over GST control) with ELF5. The binding signal is 1.23 fold enrichment (6-mer frequency, TF over GST control) with ETV3 and 1.07 fold enrichment (6-mer frequency, TF over GST control) with ETV6.
